# Source: PubChem (National Center for Advancing Translational Sciences (NCATS))
# Shiga inhibitor: A qHTS for Small Molecule Inhibitors of Shiga Toxin | Vero cells, Shiga toxin protein synthesis inhibition reporter | inhibition, % at 38.7 µM | 290,000 tested, 9.2% active | AID 2315, 2010; in the data active = inhibition mostly above about 28%, no sharp cut-off; inactive = mostly below about 43%
# LmPK inhibitor: qHTS Assay for Inhibitors of Leishmania Mexicana Pyruvate Kinase (LmPK); 290,000 tested, 0.37% active; Potency, µM (series often up to 57.5 µM), actives largely listed as inhibitors; Q27686; purified LmPK, Kinase-Glo ATP luminescence, 1 h
#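 Screened at intermediate enzyme activity to detect both inhibitors and activators: LmPK at 0.1 nM, with a 0.5 nM enzyme column as activation reference. PEP 0.5 mM, ADP 0.1 mM; ATP detected by luminescence after 1 h.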
# Sm TGR inh: qHTS Assay for the Inhibitors of Schistosoma Mansoni Peroxiredoxins; purified TGR, DTNB reduction, TNB absorbance 405 nm; Potency, µM (series often up to 114 µM), hits mostly inhibitors; 360,000 tested, 3% active; also: nearly all actives have a fitted effect of over 60% in size
#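 Kinetic colorimetric format: TGR-catalysed, NADPH-driven DTNB reduction monitored via TNB absorbance. Enzyme dispensed at 20 nM; compound exposure 15 min at room temperature before reaction start.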
# Giardia FBPA inh: qHTS Assay for Inhibitors of Fructose-1,6-bisphosphate Aldolase from Giardia Lamblia | A8B2U2 | purified Giardia FBPA | Potency, µM (highest dose often 59.6 µM), actives largely listed as inhibitors | 290,000 tested, 0.71% active; also: nearly all actives have a fitted effect of over 55% in size
# Target sequence (A8B2U2 whole entry, looked up): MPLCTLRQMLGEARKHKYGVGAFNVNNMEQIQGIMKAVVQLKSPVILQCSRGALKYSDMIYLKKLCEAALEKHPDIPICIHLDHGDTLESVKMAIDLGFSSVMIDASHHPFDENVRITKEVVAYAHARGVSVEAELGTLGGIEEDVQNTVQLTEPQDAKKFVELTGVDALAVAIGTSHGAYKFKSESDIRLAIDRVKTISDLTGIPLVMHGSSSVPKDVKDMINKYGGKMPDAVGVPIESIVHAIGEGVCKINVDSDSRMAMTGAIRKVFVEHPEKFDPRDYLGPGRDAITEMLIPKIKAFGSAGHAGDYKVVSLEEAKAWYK
#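 40 nM FBPA preincubated 10 min at RT with compound (up to 57.5 uM final), then substrate plus GAPDH/TPI/NAD/arsenate coupling and diaphorase/resazurin added. Fluorescence read after 20 min at RT, 525/598 nm.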
# CHX counter: Cycloheximide Counterscreen for Small Molecule Inhibitors of Shiga Toxin | max response, % | AID 2314, 2010 | 300,000 tested, 12% active | cell reporter, cycloheximide protein synthesis inhibition counterscreen; in the data active = max response mostly above about 13%, no sharp cut-off; inactive = mostly below about 14%; also: read at 38.3 µM for the half of the compounds with a filed dose
# Tb PYK inh: qHTS of Trypanosoma Brucei Inhibitors | TbPYK enzyme, Kinase-Glo Plus ATP luminescence, 45 min | 410,000 tested, 0.12% active | Potency, µM (series often up to 76.8 µM), actives largely listed as inhibitors | pyruvate kinase (Trypanosoma brucei), Q57TT1 | AID 624173, 2012; also: nearly all actives have a fitted effect of over 50% in size
#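 Activity of T. brucei pyruvate kinase was followed by Kinase-Glo Plus luminescence after the enzyme reacted 45 min at room temperature with 130 uM ADP (final) and substrate. Test compounds were added before ADP at multiple concentrations.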
# Numbers stand for hits; n = inactive; u = inconclusive; x = no result given; [ ] = another dose, or the depositor's remark. Shown is part of a subset that was picked to be rich in hits. Unless noted, calls follow the shape of the dose curve; as a rule, active = well fitted curve in the direction sought with a large enough effect; inconclusive = small, poorly fitted or top-dose-only effect, or another doubt; inactive = no such curve, though single readings can be large; an effect the other way counts as inactive or inconclusive.
SMILES,Shiga inhibitor,LmPK inhibitor,Sm TGR inh,Giardia FBPA inh,CHX counter,Tb PYK inh
CN(C)CC/C=C1/c2ccccc2CS(=O)(=O)c2ccccc21,x,x,x,x,x,n
CCc1c(C)sc(NC(=O)c2ccco2)c1C#N,69,n,n,n,37,n
COc1cccc(N2CCN(C(=O)CCSCc3ccccc3F)CC2)c1,n,n,n,n,n,n
Cc1c(NC(=O)c2ccc(-c3ccccc3)cc2)cccc1C(=O)O,65.9,n,n,n,35.1,n
NCc1ccc(-c2nc3ccccc3o2)cc1,93,n,n,n,59,x
O=C(O)/C=C/C(=O)NCCc1ccccc1,n,n,n,n,n,n
COc1ccc(N(CC(=O)Nc2ccc3c(c2)OCO3)S(=O)(=O)c2ccccc2)cc1,n,n,x,n,n,n
CC(C)(C)C(=O)c1cnc(Nc2ccccc2Cl)s1,67.4,u,n,n,58.6,n
O=C(NC(=S)N1CCOCC1)c1cn(-c2ccccc2)nc1-c1ccccc1,x,x,n,x,x,n
C=CCc1c(C)nc(SCC(=C)C)[nH]c1=O,n,n,n,n,n,n
Cn1c(=O)c2ncn(C)c2n(C)c1=O,x,x,x,x,x,n
COc1ccc(-c2ccc(/C=N/N3C(=O)C4C5C=CC(C6CC56)C4C3=O)o2)c([N+](=O)[O-])c1 (configuration not stated),n,n,n,n,n,n
O=[N+]([O-])c1ccc(S(=O)(=O)NNC(=S)NCCc2ccccc2)cc1,n,n,1.78µM,x,n,n
Cc1ccc(S(=O)(=O)c2nc(-c3ccco3)oc2SCC(=O)NCC2CCCO2)cc1 (configuration not stated),n,n,35.5µM,n,n,n
CC(C)(C)c1ccc(NC(=O)c2ccccc2)c([N+](=O)[O-])c1,122,n,n,n,35,n
COc1ccc(/C=C2\CCn3c2nc2ccccc2c3=O)cc1OC,n,n,n,n,28.5,n
CC1(OC(=O)C2CCCC2)C(=O)C=C2C=C(c3ccsc3)N(Cc3ccccc3)C=C2C1=O (configuration not stated),n,n[11.5 µM],n,u,n,n
O=[N+]([O-])c1cc(S(=O)(=O)N2CCCCCC2)ccc1F,n,n,22µM,n,n,n
Cc1cc(OCC(=O)Nc2cccnc2)c2c(C)c(C)c(=O)oc2c1,n,n,n,n,n,n
CCN(CC)C1CC(=O)N(c2ccc(Br)cc2)C1=O (configuration not stated),n,n,7.1µM,n,n,n
CCCC(=O)Oc1ccc(-c2nccc(C(OC)OC)n2)cc1,51.9,n,n,n,n,n
O=S(=O)(CCN1CCOCC1)c1ccc(Cl)cc1,x,x,x,x,x,n
O=C(O)c1ccc2c(c1)C(=O)N(c1cccc(C(=O)/C=C/c3ccccc3)c1)C2=O,52.5,n,25.1µM,n,28.4,n
O=C(c1ccc2oc(Cc3ccc(Cl)cc3)nc2c1)N1CC[C@H](O)C1,n,n,n,x,n,n
CCOC(=O)c1ccc(NC(=O)CN2C(=O)CSC2=O)cc1,n,n,n,n,23.3,u
SMILES,Shiga inhibitor,LmPK inhibitor,Sm TGR inh,Giardia FBPA inh,CHX counter,Tb PYK inh
CCN1C=C(Cc2ccccc2C)C2=C(C1)C(c1ccccc1C)C(C#N)=C(N)O2 (configuration not stated),n,n,44.7µM,u,n,n
Cc1cccc(C(=O)Nc2ccc(N3CCN(S(C)(=O)=O)CC3)cc2)c1,73,n,x,n,22,n
O[C@@H]1CN(CC2CCCCC2)[C@@H](c2ccccc2)C[C@H]1n1cc(-c2ccc(F)cc2)nn1,x,x,x,x,x,n
CCOc1ccc(S(=O)(=O)N2CCOCC2)cc1NC(=O)CSCc1c(C)noc1C,x,x,n,x,x,n
COc1ccc(NC(=O)CCc2nc3cccnc3n2-c2ccccc2)cc1Cl,x,x,n,x,x,n
NS(=O)(=O)c1cc(C(=O)OCC(=O)c2ccc3c(c2)OCCO3)ccc1Cl,59.4,n,n,n,40.4,n
CCc1c(C)[nH]c2ccc(OC)cc2c1=S,n,u,n,u,n,2µM
Cc1ccc(S(=O)(=O)N2C[C@H]3C(=O)C[C@@H](c4cccc(Cl)c4)N(S(=O)(=O)c4ccc(C)cc4)[C@H]3C[C@H]2c2cccc(Cl)c2)cc1,x,x,x,x,x,n
COC(=O)c1ccc(NS(=O)(=O)NC(=O)c2cn(C)c3ccccc23)cc1,n,n,n,n,n,n
CCOC(=O)CSc1ccc(-c2nc3ccccc3[nH]2)cn1,n,u,n,n,n,n
COc1ccc(C(=O)Nc2ccnn2C2CCN(C(=O)CCC(F)(F)F)CC2)cc1,42,n,n,n,24,n
O=C(CCN1CCc2ccccc2C1)c1ccc2c(c1)OCCO2,95,n,0.28µM,n,51,n
COc1cccc(-c2csc(N3CCN(C(=S)Nc4ccc(Cl)cc4)CC3)n2)c1,75,n,n,n,24,n
Cc1cc(NCCCn2ccnc2)n2nc(C)c(-c3ccc(Cl)cc3)c2n1,n,n,n,n,26,n
COc1ccc(C(=O)NCc2nnc(SCC(=O)N3CCCC3)o2)cc1,n,n,n,n,n,n
COc1ccccc1OCCSc1nc2ccccc2n1CC(=O)O,x,x,x,x,x,n
O=C(NCCCCc1ccccc1)Nc1ccc(F)cc1F,n,n,n,x,n,n
COc1ccccc1CNC(=O)C1CC(c2ccccc2F)=NO1 (configuration not stated),44.3,n,n,n,17.9,n
COc1ccc(/C=C\C(=O)Oc2cccc(/C=N/NC(=O)Cc3ccc(OC)c(OC)c3)c2)cc1,45.8,n,n,n,65.1,n
COC(=O)C/C=C\[C@@H](C)[C@@H](/C=N\O[C@@H](C)CN1CCCCc2nc(C)c(C)cc21)NS(=O)(=O)c1ccc(C)cc1,x,x,x,n[12.9 µM],x,x
CSc1ccc(C2NN=C(c3ccccc3)S2)cc1 (configuration not stated),x,x,x,x,x,n
